Test results published in paper PMC6212790, “How bacterial xenogeneic silencer rok distinguishes foreign from self DNA in its resident genome”.
The full ranking holds about 33,000 sequences; the median of “e-score” is about -0.038, and the highest 2% start at about 0.33. For the sample, the highest values were picked, then their nearest neighbours and some sequences at random.

Target: T1, GST-Rok-C97-191 (Bacillus subtilis subsp. subtilis str. …, UniProt O34857 97-191)
T1 sequence: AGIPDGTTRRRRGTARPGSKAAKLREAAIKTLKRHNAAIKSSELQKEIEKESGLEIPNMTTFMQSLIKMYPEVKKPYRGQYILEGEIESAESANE
Assay: protein binding microarray; Rok is a gene silencer of Bacillus subtilis; high values mean tight binding
Settings: protein: recombinant; tags: GST (pTH5325, pDEST15-Magic modified); dsDNA, one strand shown
How it was run: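 Each has a 25-mer constant primer and a 35-mer variable part from a de Bruijn sequence of order 10, covering every non-palindromic 8-mer at least 32 times (palindromic 16). Preference for each 8-mer is given as a rank-based, unitless enrichment score (E-score). Its range runs from 0.5 (most favored) to −0.5 (most disfavored).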

| Sequence | binding signal |
| --- | --- |
| GTACATAA | 0.328 E-score |
| GGTAGTAA | 0.396 E-score |
| ACCTATGC | -0.0256 E-score |
| AAGTTCCA | -0.0431 E-score |
| CTATTTAA | 0.14 E-score |
| ACTAGAAG | 0.199 E-score |
| TAATTCTA | 0.331 E-score |
| ATTCTACA | 0.382 E-score |
| CGAAACTA | 0.425 E-score |
| GTGTACAA | 0.213 E-score |
| GTCAAGTA | 0.157 E-score |
| CAGCTCGG | -0.0345 E-score |
| AGCATTTG | -0.0352 E-score |
| CCAGTTTC | -0.105 E-score |
| AAGTAAAG | 0.104 E-score |
| ATATTTTG | 0.237 E-score |
| AACGCCAG | -0.0768 E-score |
| TAATTCCA | 0.207 E-score |
| AGAAACCG | -0.049 E-score |
| ATATAATC | 0.201 E-score |
| AAACTATA | 0.398 E-score |
| ACTAATAC | 0.248 E-score |

| Sequence | binding signal |
| --- | --- |
| ACTAGTAG | 0.404 E-score |
| AATTATAG | 0.303 E-score |
| AATCTACG | 0.36 E-score |
| AATCTGGA | -0.12 E-score |
| CAGTAGTC | -0.151 E-score |
| ACTAAAAA | 0.26 E-score |
| AAATCTGC | -0.0413 E-score |
| CATTGATA | 0.26 E-score |
| CTCTCGCA | -0.118 E-score |
| CTGGGAAG | -0.0965 E-score |
| AAAAATAG | 0.2 E-score |
| ACGTATAA | 0.268 E-score |
| CTATTAAA | 0.0376 E-score |
| ACTTTTGA | 0.0573 E-score |
| CAATAGTG | 0.236 E-score |
| ACTAGTAA | 0.423 E-score |
| TAATAATA | 0.424 E-score |
| ATAGTTGC | 0.306 E-score |
| AATAGCTG | 0.186 E-score |
| GCAATCTA | 0.307 E-score |
| TACCCTCA | -0.129 E-score |
| GTACTAAC | 0.145 E-score |

| Sequence | binding signal |
| --- | --- |
| GAGGAACA | -0.114 E-score |
| CGATAGAC | 0.063 E-score |
| AATGGCGG | -0.112 E-score |
| CATATATG | 0.306 E-score |
| CATTCTAA | 0.12 E-score |
| AGTAGAAA | 0.448 E-score |
| ATATTGTA | 0.363 E-score |
| GATAGTAA | 0.367 E-score |
| GATGCATA | 0.176 E-score |
| CTCCATAA | -0.175 E-score |
| CGATATAG | 0.238 E-score |
| ACTACGAA | 0.163 E-score |
| GGTTCCGA | 0.0637 E-score |
| CTAGCTAA | 0.127 E-score |
| TAGGTAGA | 0.386 E-score |
| CTAGTTCC | 0.262 E-score |
| ATGGTGAA | 0.0706 E-score |
| GAATCGGA | -0.078 E-score |
| AAGATATA | 0.347 E-score |
| CCAGTTCG | -0.177 E-score |
| CATTTATC | 0.218 E-score |
| AACGGACC | -0.186 E-score |

| Sequence | binding signal |
| --- | --- |
| CGAATATA | 0.245 E-score |
| AACTTCTA | 0.246 E-score |
| ATAGTAAA | 0.357 E-score |
| CCGAAAAC | 0.168 E-score |
| CCTACATC | 0.187 E-score |
| CCCGCTAC | -0.0971 E-score |
| ATACAAAC | 0.371 E-score |
| CTTACCAA | 0.0678 E-score |
| TCTGTCAA | -0.116 E-score |
| AATATCTC | 0.28 E-score |
| CGACTTGA | 0.0696 E-score |
| CCATATAG | 0.129 E-score |
| AAGTACTA | 0.385 E-score |
| CACCTATA | 0.223 E-score |
| GATAGATC | 0.268 E-score |
| AGCGGCCG | -0.112 E-score |
| GTGTTGTA | 0.158 E-score |
| AGCCCGCT | -0.168 E-score |
| AAATAGCC | 0.0812 E-score |
| ATTTTTCG | 0.181 E-score |
